# Values joined by “and” are separate entries in the source; they are usually repeats but may differ in a detail not shown here. Equal entries are not always repeated. Active and inactive are the calls of the source. Unless noted, no rule for the calls is given here.
# Test system: not listed separately
# Assay: antimalarial activity against Dd2 strain (AID 2302;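 active = growth inhibition above 50% at the single 2 µM test dose, taken to imply half-maximal potency below 2 µM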;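 also: 0% = DMSO untreated growth and 100% = chloroquine plus artemisinin killed control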)
# Details: P. falciparum Dd2 in RBCs, LDH growth readout, 72 h; at 2 µM; stronger effect = higher value
row,Compound,growth inhibition
1,C#CCOc1ccc(CC(C)NCC(O)c2cccc(C(F)(F)F)c2)cc1 (stereo not given),74% (active) and 84% (active)
2,COC(=O)c1ccc(CC(C)NCC(O)c2cccc(C(F)(F)F)c2)cc1 (stereo not given),87% (active) and 73% (active)
3,Cc1ccc(C[C@H](C)NC[C@H](O)c2cccc(C(F)(F)F)c2)cc1,54% (active)
4,COC(=O)/C=C/c1ccc(CC(C)NCC(O)c2cccc(C(F)(F)F)c2)cc1 (stereo not given),96% (active)

# Test system: not listed separately
# Assay: human hepatoma cell viability loss – ATP luminescence, cytotoxicity control for P. falciparum antimalarial project, primary screen (AID 2303;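 active = inhibition above 50%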;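 also: 0% = DMSO wells and 100% = digitonin-killed cells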)
# Details: HepG2 viability, 24-48 h, at 10 µM, stronger effect = higher value
row,Compound,inhibition
1,C#CCOc1ccc(CC(C)NCC(O)c2cccc(C(F)(F)F)c2)cc1 (stereo not given),5% (inactive) and 28% (inactive)
2,COC(=O)c1ccc(CC(C)NCC(O)c2cccc(C(F)(F)F)c2)cc1 (stereo not given),-8% (inactive) and -9% (inactive)
3,Cc1ccc(C[C@H](C)NC[C@H](O)c2cccc(C(F)(F)F)c2)cc1,5% (inactive)
4,COC(=O)/C=C/c1ccc(CC(C)NCC(O)c2cccc(C(F)(F)F)c2)cc1 (stereo not given),16% (inactive)

# Biological target: L-lactate dehydrogenase (Plasmodium falciparum (isolate CDC / Honduras)) (UniProt Q27743)
# Assay: PfLDH activity inhibition – cell lysate, 3D7 strain, counter-screen for P. falciparum growth inhibition project (AID 2304);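 also: 0% = vehicle and 100% = reference inhibitor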
# Details: P. falciparum 3D7 crude extract, LDH APAD/NBT absorbance; at 2 µM; stronger effect = higher value
# Chain of L-lactate dehydrogenase (Plasmodium falciparum (isolate CDC / Honduras)) (Q27743 whole entry, looked up): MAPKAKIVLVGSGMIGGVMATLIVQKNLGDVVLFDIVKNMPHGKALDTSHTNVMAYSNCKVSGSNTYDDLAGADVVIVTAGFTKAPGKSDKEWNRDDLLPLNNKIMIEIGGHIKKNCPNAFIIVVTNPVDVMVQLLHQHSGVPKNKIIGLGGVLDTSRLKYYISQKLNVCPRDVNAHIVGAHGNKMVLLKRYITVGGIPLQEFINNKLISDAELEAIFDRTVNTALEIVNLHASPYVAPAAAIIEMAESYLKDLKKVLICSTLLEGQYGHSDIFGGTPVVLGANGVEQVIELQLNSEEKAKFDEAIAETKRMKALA
row,Compound,inhibition
1,C#CCOc1ccc(CC(C)NCC(O)c2cccc(C(F)(F)F)c2)cc1 (stereo not given),1% (inactive) and -2% (inactive)
2,COC(=O)c1ccc(CC(C)NCC(O)c2cccc(C(F)(F)F)c2)cc1 (stereo not given),-4% (inactive) and -1% (inactive)
3,Cc1ccc(C[C@H](C)NC[C@H](O)c2cccc(C(F)(F)F)c2)cc1,-1% (inactive)
4,COC(=O)/C=C/c1ccc(CC(C)NCC(O)c2cccc(C(F)(F)F)c2)cc1 (stereo not given),0% (inactive)

# Test system: not listed separately
# Assay: inhibition of 3D7 malaria parasite growth – strain 3D7 (AID 2306);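 also: 0% = DMSO wells and 100% = chloroquine plus artemisinin control wells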
# Details: P. falciparum 3D7 erythrocytic growth, LDH absorbance, 72 h; at 2 µM; stronger effect = higher value
row,Compound,growth inhibition
1,C#CCOc1ccc(CC(C)NCC(O)c2cccc(C(F)(F)F)c2)cc1 (stereo not given),90% (active) and 93% (active)
2,COC(=O)c1ccc(CC(C)NCC(O)c2cccc(C(F)(F)F)c2)cc1 (stereo not given),97% (active) and 94% (active)
3,Cc1ccc(C[C@H](C)NC[C@H](O)c2cccc(C(F)(F)F)c2)cc1,100% (active)
4,COC(=O)/C=C/c1ccc(CC(C)NCC(O)c2cccc(C(F)(F)F)c2)cc1 (stereo not given),97% (active)

# Test system: not listed separately
# Assay: compounds altering circadian rhythm period length – cell-based, LOPAC library, luminescence reporter (AID 2774);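 also: values are relative to mean of DMSO wells on each plate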
# Details: circadian reporter cells, at 7 µM, actives lie on both sides
row,Compound,period change
1,CC1=C[C@@H]2c3cccc4[nH]cc(c34)C[C@H]2N(C)C1,0.28 h (inactive)
2,Oc1ccc2c3c1O[C@H]1[C@@H](O)CC[C@@]4(O)C(C2)N(CC2CCC2)CCC314 (stereo not given in full),-0.2 h (inactive)
3,C=CCN1CCC2(C)c3cc(O)ccc3CC1C2C (stereo not given),-0.18 h (inactive)
4,COc1ccc2[nH]cc(CCN(C)C)c2c1,0.045 h (inactive)
5,CC(O)C(C)OC(=O)[C@@H]1C[C@@H]2c3cccc4c3c(cn4C(C)C)C[C@H]2N(C)C1 (stereo not given in full),0.035 h (inactive)
6,N[C@@H](Cn1cc(I)c(=O)[nH]c1=O)C(=O)O,-0.19 h (inactive)
7,COc1cc(C[C@@H](C)N)c(OC)cc1I,-0.225 h (inactive)
8,C[C@]12CC[C@@H](O)CC1CC[C@@H]1[C@@H]2CC[C@]2(C)C(=O)CC[C@@H]12 (stereo not given in full),0.105 h (inactive)
9,CN1CCC23CCCC[C@H]2C1Cc1ccc(O)cc13 (stereo not given in full),-0.06 h (inactive)
10,O=C(CCCN1CCC2(CC1)C(=O)N(CCc1ccc(N=C=S)cc1)CN2c1ccccc1)c1ccc(F)cc1,0.03 h (inactive)
11,CC[C@@H]1/C=C/C=C/C[C@H](C)[C@@H](O)[C@](C)(O)C(=O)[C@H](C)[C@@H](O)[C@H](C)C(=O)[C@H](C)[C@@H](O)[C@H](C)/C=C/C(=O)O[C@H]2[C@@H](C)[C@@H](CC1)O[C@@]1(CC[C@@H](C)[C@@H](CC(C)O)O1)[C@@H]2C (stereo not given in full),-1.77 h (inactive)
12,C=CCN1CCC2(C)c3cc(O)ccc3CC1[C@@H]2C (stereo not given in full),-0.025 h (inactive)
13,CC(C)[C@@]1(NC(=O)[C@@H]2C=C3c4cccc5[nH]cc(c45)C[C@H]3N(C)C2)O[C@@]2(O)[C@@H]3CCCN3C(=O)[C@H](Cc3ccccc3)N2C1=O,0.465 h (inactive)
14,NC(Cc1ccc(N(CCCl)CCCl)cc1)C(=O)O (stereo not given),0.08 h (inactive)
15,CCN1C[C@]2(C)CC[C@H](O)[C@@]34C5C[C@@H]6[C@@H](OC)C[C@@](O)(C5[C@H]6O)[C@@H](CC23)C14 (stereo not given in full),0.055 h (inactive)
16,CP(=O)(O)CCCN,-0.005 h (inactive)
17,Nc1ncnc2c1ncn2C1OC2COP(O)(=S)O[C@@H]2[C@@H]1O (stereo not given in full),-0.125 h (inactive)
18,CCN(CC)C(=O)N[C@@H]1C=C2c3cccc4[nH]cc(c34)C[C@H]2N(C)C1,0.415 h (inactive)
19,C[C@]12CC[C@H]3[C@@H](CCC4C[C@H](O)CC[C@@]43C)[C@@H]1CC[C@@H]2O (stereo not given in full),0.065 h (inactive)

# — PubChem BioAssay
